# Measured values published in paper PMC5540273 (PLoS ONE, 2017).
# Test system: MAP3K3
# Details: concentration: 1 μM,replicates: in singlicate; n = 1
# 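Note: KINOMEscan kinase panel screen.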
row,Compound,%Inh
1,Cn1ccc2ncnc(Oc3ccc(NC(=O)Nc4cc(C(C)(C)C)on4)c(Cl)c3)c21,17%
2,CC(=O)Nc1ccc(-c2cc3ncnc(SCC(=O)O)c3s2)cc1,1%
3,CN(c1ccccc1CNc1nc(Nc2ccc3c(c2)CC(=O)N3)ncc1C(F)(F)F)S(C)(=O)=O,63%
4,FC(F)(F)c1cc(Br)cc(Nc2nccc(-c3cnn4ncccc34)n2)c1 [GW810578],29%
5,O=C1NCCc2[nH]c(-c3ccncc3)cc21,23%
6,O=C(Nc1cccc(C(F)(F)F)c1)c1cccc(Oc2ccc3nccn3n2)c1,0%
7,Cc1ccc(CC(=O)N2CCc3cc(-c4cn(C)c5ncnc(N)c45)ccc32)cc1 [GSK2634758],22%
8,COC(=O)c1cccc(NC(=O)NC2CCN(c3ccnc(NCc4ccc(F)cc4)n3)CC2)c1 [GSK1379860],0%
9,Cn1ccc2ncnc(Oc3ccc(NC(=O)Nc4ccnc(C(F)(F)F)c4)c(Cl)c3)c21,6%
10,O=C(NOCC1CC1)c1cc(Br)c(F)c(F)c1Nc1ccc(I)cc1Cl,0%
11,COc1ccc(Nc2nccc(N3CCC(NC(=O)c4cccc(C#N)c4)C3)n2)cc1 (centres unmarked) [GSK1379730],0%
12,COc1cccc(C2=C(Nc3cccc(Cl)c3)C(=O)NC2=O)c1 [SB-341556],29%
13,Cc1n[nH]c2cc(Nc3ccnc(Nc4cccc(CN5CCOCC5)c4)n3)ccc12 [GW682569],0%
14,C[C@@H]1CNc2c(sc3ccc4nc(-c5ccncc5)ccc4c23)C(=O)N1,5%
